A selection: hits, their analogues and other compounds. The true share with any hit is near 12%.
HP1b chromo inh = HP1-beta chromodomain-methylated histone interaction inhibition; P83916; AlphaScreen HP1-beta / biotin-H3K9me3 peptide binding; Potency, µM (top dose mostly 114 µM), inactives show at the highest dose activity change, negative = inhibition, hits mostly inhibitors; 0.56% of 390,000 active; also: nearly all actives have a fitted effect of over 70% in size
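AlphaScreen: HP1-beta (50 nM) preformed 30 min with biotin-H3(1-18)K9me3 peptide (50 nM) in PBS pH 7.4, 0.01% Tween-20. Compound added for 30 min at RT, then streptavidin donor/nickel chelate acceptor beads (10 ug/mL) for 30 min.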
BAZ2B block = inhibitors of human BAZ2B bromodomain. 4.4% of 360,000 active. AlphaScreen BAZ2B-H3K14Ac peptide displacement. Potency, µM (titrated, usually from 114 µM), for the others: top-dose activity change, negative = inhibition, usual class: inhibitors. Q9UIF8; also: % is scaled to controls: 0 for no effect and ±100 for the full control effect; nearly all actives have a fitted effect of over 60% in size
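AlphaScreen displacement: compounds (up to 110uM) incubated 30 min at room temperature with a preformed 50 nM BAZ2B/50 nM biotinylated H3K14Ac peptide complex in PBS pH 7.4 with Tween-20. Donor and acceptor beads at 10 ug/mL final added, 20 min light-protected before reading.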
PLK1 PBD inh = blocks phosphopeptide binding to human PLK1 polo-box domain; P53350; Potency, µM, inactives show max response, negative = inhibition, actives largely listed as inhibitors; 2.8% of 360,000 active; Plk1 PBD binding of FITC phosphopeptide, fluorescence polarization; also: series mostly up to about 57 µM; % is scaled to controls: 0 for no effect and ±100 for the full control effect; nearly all actives have a fitted effect of over 65% in size
Target sequence (P53350 whole entry, looked up, the tested form may be a part): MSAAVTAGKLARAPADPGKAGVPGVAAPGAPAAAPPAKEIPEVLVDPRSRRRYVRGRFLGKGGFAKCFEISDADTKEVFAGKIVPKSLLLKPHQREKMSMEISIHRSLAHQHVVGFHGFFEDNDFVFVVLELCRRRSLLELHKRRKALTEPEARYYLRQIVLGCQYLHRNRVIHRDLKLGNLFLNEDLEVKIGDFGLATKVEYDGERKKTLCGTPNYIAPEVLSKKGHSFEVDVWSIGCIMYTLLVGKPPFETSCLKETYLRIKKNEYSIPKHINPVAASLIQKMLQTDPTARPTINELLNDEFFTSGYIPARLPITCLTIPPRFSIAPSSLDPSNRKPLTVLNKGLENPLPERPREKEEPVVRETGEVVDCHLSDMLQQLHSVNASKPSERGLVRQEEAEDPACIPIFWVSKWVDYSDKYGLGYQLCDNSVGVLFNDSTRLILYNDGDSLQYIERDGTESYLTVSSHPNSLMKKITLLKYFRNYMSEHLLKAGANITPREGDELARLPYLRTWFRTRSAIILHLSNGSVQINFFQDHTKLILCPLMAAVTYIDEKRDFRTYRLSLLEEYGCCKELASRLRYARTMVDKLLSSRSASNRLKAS
JMJD2A Tudor inh = JMJD2A Tudor domain (human) inhibition; AlphaScreen JMJD2A-Tudor / H3K4me3 peptide binding; 4.4% of 390,000 active; Potency, µM (doses to about 114 µM), inactives show at the top dose activity change, negative = inhibition, actives largely listed as inhibitors; O75164; also: % is scaled to controls: 0 for no effect and ±100 for the full control effect; nearly all actives have a fitted effect of over 50% in size
Sfp PPTase inh = Sfp phosphopantetheinyl transferase inhibition; AID 1490; 3.5% of 310,000 active; Potency, µM, for inactives: largest response in the series, negative = inhibition, hits mostly inhibitors; Biochemical Sfp PPTase activity, qHTS; Q9F4F7;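 also: the enzyme is Sfp with the accession as filed and its product quenches rhodamine fluorescence; 0% = enzyme reaction without inhibitor and -100% = no enzyme wells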
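Compounds were incubated with enzyme (final 15 nM) for 15 min at room temperature before substrate addition started the reaction. Fluorescence at 525 nm excitation, 598 nm emission was recorded immediately and after 30 minutes.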
G9a inh = G9a (human) methyltransferase inhibition | Q96KQ7 | G9a H3K9 monomethylation, AlphaScreen, 2 h | Potency, µM (series often up to 102 µM), for inactives: top-dose activity, negative = inhibition, actives largely listed as inhibitors | 8.8% of 350,000 active; also: % is scaled to controls: 0 for no effect and ±100 for the full control effect; nearly all actives have a fitted effect of over 75% in size
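AlphaScreen detection with an anti-monomethyl H3K9 antibody quantified product after a 2 h room-temperature reaction containing 500 nM biotinylated H3K9 peptide, 20 µM SAM and 20 nM enzyme, which had been preincubated 15 min with compound.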
Starred values were filed as active, the others as inactive; ? = inconclusive; nt = no result given; ! = not confirmed by another sample; [ ] = another dose, or the depositor's remark. Calls follow the shape of the dose curve; as a rule, active = well fitted curve in the direction sought with a large enough effect; inconclusive = small, poorly fitted or top-dose-only effect, or another doubt; inactive = no such curve, though single readings can be large; an effect the other way counts as inactive or inconclusive. Potency is read from the fitted curve at half-maximal effect.

SMILES	HP1b chromo inh	BAZ2B block	PLK1 PBD inh	JMJD2A Tudor inh	Sfp PPTase inh	G9a inh
Cc1ccc(NC(=O)c2ccc(CSc3nccc(C)n3)cc2)cc1	27%	2%	-6%	-15%	3%	4%
COC(=O)c1ccccc1NC(=O)COC(=O)c1ccc(C)c(NC(=O)c2ccco2)c1	35%	23%	2%	-17%	8%	22%
CCc1cc(C(=O)N/N=C/c2ccc(O)cc2O)c2ccccc2n1	35%	45µM*	2%	79µM*	23%	13%
COc1cccc(-c2nnc(NC(=O)CCS(=O)(=O)c3ccc(C)cc3)o2)c1	29%	-30%	-3%	-23%	nt	7%
Cc1cc(C)c(S(=O)(=O)n2cnc3ccccc32)c(C)c1	37%	-9%	-7%	-12%	-7%	89µM*
COc1ccc(-c2cc(-c3c(O)c(OC)c4occc4c3OC)[nH]n2)cc1OC	?	?	-4%	56µM*	-15%	-6%[0.0925 µM]
Oc1ccc(NCc2cccc(OCc3ccccc3)c2)cc1	?	-29%	-6%	50µM*	?	13µM*
O=C(OCC#CCSc1nnc(-c2cccc3ccccc23)o1)C1CCCC1	nt	nt	nt	150%	nt	nt
COc1ccc(CNC2CCCc3ccccc32)cc1OC (stereo not given)	-6%	71µM*	?	11µM*	-6%	?
CN(C(=S)NC(=O)C12CC3CC(CC(C3)C1)C2)c1ccc(O)cc1	10µM*	nt	34µM*	50µM*	nt	nt
C#C[C@@]1(OC(C)=O)CC[C@@H]2[C@@H]3CCC4=C[C@@H](OC(C)=O)CC[C@H]4[C@H]3CC[C@]21C	nt	nt	nt	nt	-12%	17%[21.5 µM]
COc1ccc(C(=O)COC(=O)c2cccc(NC(=O)c3ccc(OC)c(OC)c3)c2)cc1	48%	6%	nt	-8%	nt	5%[59 µM]
O=C(CNC(=O)c1cccc(F)c1)OCC(=O)N1CCCCC1	21%	-6%	-13%	-15%	-6%	16µM*
Cc1nn(-c2ccccc2)c(N2CCCC2)c1/C=N/Nc1ccc(S(=O)(=O)Nc2ccccc2)cc1[N+](=O)[O-]	?	?	-8%	5µM*	3%	?
O=C(NC(=S)Nc1ccccc1)c1csnn1	19%	15%	-3%	-17%	50µM*	15%[59 µM]
COC(=O)c1ccc(N)c(N=CC2=C(O)CC(C)(C)CC2=O)c1	-9%	?	-1%	?	12%	13%[59 µM]
CNC(=S)N/N=C(\C)c1ccc2c(c1)OCO2	10%	?	-10%	-33%	79µM*	?
CN1CCN(c2oc(COc3ccc(-c4ccccc4)cc3)nc2C#N)CC1	14µM*	11µM*	-6%	28µM*	32µM*	13µM*
Cc1ccc2nc(C)c3c(c2c1)OC(C(C)(Cl)Br)C3 (stereo not given)	29%	-39%	-6%	-20%	20µM*	-8%[12.7 µM]
O=C(CSc1nnc(CNC(=O)c2c(F)cccc2F)o1)NCc1ccco1	7%	71µM*	-14%	-23%	11%	nt
CC(C)CCC(CCNCc1ccccn1)c1ccc2c(c1)OCO2 (stereo not given)	10%	56µM*	-5%	40µM*	-21%	16µM*
COc1ccc(NC(=O)N2CC3(CCN(C(=O)c4cnccn4)CC3)C2)cc1	nt	nt	nt	nt	-6%	0%[12.7 µM]
CCn1cc(C(=O)O)c(=O)c2cc(F)c(N3CCNC(C)C3)c(F)c21 (stereo not given)	nt	nt	nt	nt	-2%	11µM*!
CCCn1c(=O)n(C)c(=O)c2c(SCC(=O)NCc3ccco3)nc(C3CC3)nc21	9%	-26%	-25%	79µM*	-2%	9%
COc1ccc(N2CCN(C(=O)COC(=O)c3ccc(-n4nc(C)cc4C)cc3)CC2)cc1	18%	-24%	-9%	-19%	nt	?
SMILES	HP1b chromo inh	BAZ2B block	PLK1 PBD inh	JMJD2A Tudor inh	Sfp PPTase inh	G9a inh
CC(=C\c1ccccc1)/C=C1/SC(=S)N(CCC(=O)Nc2ccccn2)C1=O	nt	?	nt	nt	0%	40µM*
O=C(O)CN1C(=O)/C(=C\c2cccc(OCc3ccc(Cl)cc3)c2)SC1=S	-11%	45µM*	21µM*	?	?	40µM*
N#Cc1ccc(C=NN2CCCCCC2)cc1	?	nt	-12%	35µM*	nt	nt
CCc1ccc2c(c1)C(=O)c1ccccc1C2=O	?	?	-4%	?	3%	?
COc1ccc(N2CCN(C(c3cccs3)C(C)NC(=O)c3ccco3)CC2)cc1 (stereo not given)	-15%	?	-4%	?	-2%	3.5µM*
CC1=C(C(=O)Nc2ccc(C)cc2C)C(c2ccccc2)n2ncc(C(=O)Nc3ccccc3)c2N1 (stereo not given)	17%	-4%	nt	-15%	nt	-10%[59 µM]
COc1ccc(CNCc2cc(C)c(OC)cc2C)c(OC)c1	?	50µM*	2%	20µM*	-11%	nt
O=C(Nc1ccc(Cl)cc1)Nc1ccc(Br)cn1	12%	1%	30µM*	?	0%	-11%
COc1ccc(N2C(=O)C3CC(C)=C(C)CC3C2=O)c(OC)c1 (stereo not given)	54%	-5%	0%	-12%	26%	-11%
CC(C)(C)c1ccc(OCCCC(=O)Nc2cccc(S(=O)(=O)N3CCOCC3)c2)cc1	19%	8%	3%	-23%	nt	2%
O=Cc1nc(-c2ccc(Cl)cc2)n2ccccc12	46%	4%	-5%	?	7%	4%
Cc1nnc(NC2CCCCC2)[nH]c1=O	35%	6%	1%	5%	2%	-8%[59 µM]
Nc1cccc2nc3ccccc3cc12	26%	7%	-3%	0%	1%	-20%[59 µM]
CCOC(=O)c1ccc(S(=O)(=O)N2CCN(C3CCCC3)CC2)cc1	20%	-19%	-5%	-14%	18µM*	-10%
Cc1ccc(S(=O)(=O)c2nc(Nc3ccccc3C#N)sc2Cl)cc1	41%	-5%	-5%	11%	-1%	7.9µM*
COc1cc(-c2ccc3ncnc(NCc4cccs4)c3c2)cc(OC)c1OC	nt	nt	nt	-16%	nt	nt
COc1ccc(CNCc2cc(OC)ccc2OC)cc1	-20%	56µM*	3%	28µM*	-9%	13µM*
Cn1nc(C(C)(C)C)c([N+](=O)[O-])c1C(=O)NCCO	8%	10%	24µM*	50µM*	-11%	0%
